G9a inh = qHTS Assay for Inhibitors of Histone Lysine Methyltransferase G9a | G9a H3K9 monomethylation, AlphaScreen, 2 h | Potency, µM (doses to about 102 µM), for the others: top-dose activity, negative = inhibition, most hits filed as inhibitors | 350,000 compounds, 8.8% hits | AID 504332, 2011; note: potency is the fitted concentration of half-maximal effect; % is set by controls: 0 for no effect and ±100 for the full control effect; nearly all actives have a fitted effect of over 75% in size
Target sequence (Q96KQ7 913-1193 limits assumed): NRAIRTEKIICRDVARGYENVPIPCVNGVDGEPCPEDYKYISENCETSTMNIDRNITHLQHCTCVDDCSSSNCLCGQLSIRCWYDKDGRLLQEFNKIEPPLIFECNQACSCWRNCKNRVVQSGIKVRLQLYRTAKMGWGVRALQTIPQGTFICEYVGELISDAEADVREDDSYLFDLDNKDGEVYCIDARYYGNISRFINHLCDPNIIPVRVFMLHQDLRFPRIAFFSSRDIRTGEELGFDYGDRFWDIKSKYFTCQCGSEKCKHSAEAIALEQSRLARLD
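G9a (20 nM) preincubated 15 min RT with compounds, then 500 nM biotinylated H3K9 peptide and 20 uM SAM added; 2 h RT reaction. Monomethyl-H3K9 product detected by AlphaScreen with anti-H3K9me1 antibody, streptavidin donor and anti-rabbit IgG acceptor beads.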
Six1-Eya2 blk = qHTS Assay for Inhibitors of the Six1/Eya2 Interaction; 360,000 compounds, 0.56% hits; Homeobox protein SIX1 (Homo sapiens) + Protein phosphatase EYA2 (Homo sapiens), …; AlphaScreen GST-Six1/His-Eya2 binding, biochemical; stronger effect = lower value; activity change, % (concentration not given with the values); AID 651725, 2012; in the data active = activity change below about -65%; inconclusive = mostly about -30% to -63%; note: % is set by controls: 0 for no effect and ±100 for the full control effect
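Homogeneous AlphaScreen proximity assay pairing GST-Six1 with His-tagged Eya2 (added as 5X mix: 250 nM and 500 nM) in 50 mM Tris pH 8.0, 300 mM NaCl, 1 mM TCEP. Glutathione donor and nickel acceptor beads; 1 h, 37 °C, dark.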
BAZ2B inh = qHTS Assay for Inhibitors of BAZ2B. Bromodomain adjacent to zinc finger domain protein 2B (Homo sapiens), Q9UIF8. 360,000 compounds, 4.4% hits. AlphaScreen BAZ2B-H3K14Ac peptide displacement. Potency, µM (top dose mostly 114 µM), inactives show at the top dose activity change, negative = inhibition, actives largely listed as inhibitors. AID 504333, 2011; note: potency is the fitted concentration of half-maximal effect; % is set by controls: 0 for no effect and ±100 for the full control effect; nearly all actives have a fitted effect of over 60% in size
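AlphaScreen displacement of biotin-H3(5-23)K14Ac peptide (50 nM final) from BAZ2B (50 nM final) in PBS pH 7.4, 0.01% Tween-20; complex preformed 30 min RT, then compounds (top 110 uM) 30 min RT, beads 20 min dark.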
CtBP-E1A blk = qHTS Assay for Inhibitors of the CtBP/E1A Interaction; activity change, % (no concentration beside the values); 340,000 compounds, 0.49% hits; CtBP / adenovirus E1A interaction (AlphaScreen); AID 651724, 2012; AlphaScreen GST-E1A/His-CtBP binding, 1536-well; stronger effect = lower value; in the data active = activity change below about -65%; inconclusive = mostly about -30% to -63%; note: % is set by controls: 0 for no effect and ±100 for the full control effect
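In 5 uL wells, 23 nL compound meets equimolar GST-E1A and His-CtBP (5X stock 125 nM each) for 2 h, 37 °C. Beads (5X, 50 ug/mL) then 1 h, 37 °C, dark.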
JMJD2A Tudor inh = qHTS Assay for Inhibitors of JMJD2A-Tudor Domain; Lysine-specific demethylase 4A (Homo sapiens), O75164; AlphaScreen JMJD2A-Tudor / H3K4me3 peptide binding; Potency, µM (series often up to 114 µM), for the others: top-dose activity change, negative = inhibition, hits mostly inhibitors; 390,000 compounds, 4.4% hits; AID 504339, 2011; note: potency is the fitted concentration of half-maximal effect; % is set by controls: 0 for no effect and ±100 for the full control effect; nearly all actives have a fitted effect of over 50% in size
HP1b chromo inh = HTS for Inhibitors of HP1-beta Chromodomain Interactions with Methylated Histone Tails. AlphaScreen HP1-beta / biotin-H3K9me3 peptide binding. Potency, µM (series often up to 114 µM), for inactives: at the top dose activity change, negative = inhibition, most hits filed as inhibitors. 390,000 compounds, 0.56% hits. AID 540317, 2011; note: potency is the fitted concentration of half-maximal effect; nearly all actives have a fitted effect of over 70% in size
Target sequence (P83916 whole entry, looked up): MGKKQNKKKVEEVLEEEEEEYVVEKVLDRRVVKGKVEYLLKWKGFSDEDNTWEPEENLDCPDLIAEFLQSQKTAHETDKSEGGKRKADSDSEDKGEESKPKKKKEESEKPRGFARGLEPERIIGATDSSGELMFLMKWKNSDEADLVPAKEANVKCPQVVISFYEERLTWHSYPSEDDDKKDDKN
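Compound inhibition of the preformed complex between 50 nM HP1-beta and 50 nM biotinylated H3K9me3 peptide was read by AlphaScreen. Buffer was PBS pH 7.4 with 0.01% Tween-20. Incubations ran 30 min at room temperature, with 10 ug/mL donor/acceptor beads.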
* marks the source's active call; other numbers are inactive results; ? = inconclusive; / = not tested or not shown; [ ] = remark or other dose. Only some compounds are listed: those with a hit (about 10% of all), similar ones and a draw of the others. Unless noted, calls come from the whole dose curve; as a rule, active = well fitted inhibition curve with a large enough effect; inconclusive = small, poorly fitted or top-dose-only effect; inactive = no such curve, though single readings can be large or run the other way.

SMILES	G9a inh	Six1-Eya2 blk	BAZ2B inh	CtBP-E1A blk	JMJD2A Tudor inh	HP1b chromo inh
COc1ccc(-c2cc(C(=O)Oc3ccc(Br)cc3)c3ccccc3n2)cc1	70.0%[59 µM]	/	37.0%	/	63.3%	101.7%
Cc1ccccc1OC(C)C(=O)Nc1ccc(S(=O)(=O)Nc2nccs2)cc1 (stereo not drawn)	50.1µM*	-6.9	-23.5%	1.9	-17.9%	14.7%
CC(=O)/C(=N\Nc1ccc(Cl)cc1)Sc1nnc(-c2ccccc2)n1-c1ccccc1	6.31µM*	-1.3	-4.0%	10.1	?	29.0%
COC(=O)c1ccccc1NC(=O)Cc1nc(-c2ccc(OC)cc2)no1	-25.5%[59 µM]	/	-9.0%	/	-12.5%	33.3%
CCc1c(C)sc(NC(=O)c2cccs2)c1C#N	12.6µM*	-5.9	2.7%	-4.1	-9.2%	-7.3%
CCN(CCCNC(=O)C1CCN(S(=O)(=O)N2CCOCC2)CC1)c1cccc(C)c1	35.5µM*	0.0	-33.4%	2.5	?	7.5%
Cc1ccccc1Nc1nc(CSc2nnc(-c3ccoc3C)n2C)cs1	39.8µM*	-9.3	?	-5.3	-33.7%	3.2%
O=C(CN1C(=O)CCc2cc(S(=O)(=O)N3CCOCC3)ccc21)NCc1ccccc1Cl	-2.6%[12.7 µM]	/	-2.5%	/	2.6%	30.9%
COc1ccc(N2Cc3ccccc3C2=O)cc1	-1.5%	0.4	-36.5%	0.8	-4.8%	50.1%
CCOC(=O)c1ccc(N/N=C/c2cc(Br)cc([N+](=O)[O-])c2O)cc1	0.562µM*	-12.5	?	-10.5	10µM*	?
CC(C)CC(OC(=O)c1cccs1)C(=O)NCc1ccco1 (stereo not drawn)	12.6µM*	-0.7	-19.4%	-0.5	-18.3%[57.1 µM]	-22.6%
Cc1nn(C(=O)c2ccccc2)c(C)c1S(=O)(=O)N1CCCCCC1	3.3%[59 µM]	/	17.7%	/	9.6%	36.7%[57 µM]
Cc1cccc(N=Nc2c(O)[nH]c3ccc(Br)cc23)c1	44.7µM*	3.2	-22.1%	-2.3	-28.1%	23.0%
C(/C=C/c1ccco1)=N/N1CCN(c2ccccc2)CC1	39.8µM*	?	28.2µM*	?	?	?
O=C(CN1CCN(CC(=O)Nc2ccccc2F)CC1)Nc1ccc(Cl)c(C(F)(F)F)c1	-15.5%[59 µM]	/	2.1%	/	-8.7%	35.1%[57 µM]
CC(CCc1ccccc1)NC(=O)CSc1n[nH]c(-c2ccc(F)cc2)n1 (stereo not drawn)	-1.8%[59 µM]	/	1.1%	/	0.3%	32.3%[57 µM]
Cc1cc(C)c(S(=O)(=O)Nc2cccc3nsnc23)c(C)c1	3.16µM*	-2.3	19.0%	5.4	17.6%	72.5%
Cc1c(Cl)cccc1NC(=O)CSc1nc(=O)n(Cc2ccco2)c2c1CCC2	2.2%[59 µM]	/	-19.4%	/	?	11.7%
C=C(C)C(=O)Oc1ccc(N2C(=O)CCC2=O)cc1	/	-9.8	0.8%	-14.3	2.1%	22.1%
CSCC[C@H](NC(=O)C1CCN(S(=O)(=O)c2ccc(C)cc2)CC1)C(=O)NC1CCS(=O)(=O)C1 (stereo partly drawn)	56.2µM*	6.7	-3.7%	-0.1	-14.4%	22.9%
CCCCCCCCCCCC(=O)N(CCO)CCO	-4.1%[12.7 µM]	/	/	/	/	/
CNC(=O)c1[nH]cnc1C(=O)Nc1ccccn1	/	-2.5	56.2µM*	-13.2	?	-2.3%
c1ccc(CNCCN2CCNCC2)nc1	3.6%	-85.7*	15.8µM*	-72.1*	?	26.1%
CCN(C(=O)Cn1nc(Cc2cccnc2)c2ccccc2c1=O)c1cc(C)ccc1C	1.0%[59 µM]	/	-19.6%	/	-26.8%	38.2%
Nc1ncnc2c1ncn2COC(CO)CO	/	/	/	/	-2.3%[57.1 µM]	4.3%[57 µM]
SMILES	G9a inh	Six1-Eya2 blk	BAZ2B inh	CtBP-E1A blk	JMJD2A Tudor inh	HP1b chromo inh
O=C(c1ccc(N2CCCCC2)c([N+](=O)[O-])c1)N(Cc1ccccc1)c1ccccn1	?	?	31.6µM*	?	44.7µM*	?
Cc1ccc(CNC(=O)C2CCN(C(=O)c3cnn(-c4ccccc4)c3-n3cccc3)CC2)cc1	-5.3%[59 µM]	/	-25.0%	/	-13.8%	14.4%
Cc1ccc(-n2ncc(C(=O)NC3CCN(Cc4ccccc4)CC3)c2C2CCN(C(=O)OC(C)(C)C)CC2)cc1C	-33.2%[59 µM]	/	-0.5%[57.1 µM]	/	-34.6%	18.2%
CCCn1c(=O)c2ccccc2n2c(SCCOc3ccc(C)cc3)nnc12	?	2.7	6.7%	12.4	28.2µM*	44.7%
Cc1cc(C)nc(NC(=O)c2ccc(Br)cc2)n1	?	3.7	-10.0%	-4.9	-10.5%	-9.0%
COC(=O)CSc1nc2sc3c(c2c(=O)n1-c1ccc(OC)cc1)CCN(C)C3	11.9%	-0.4	-7.1%	0.6	-25.2%	-5.6%
COc1ccccc1C1CC(=O)Nc2cc3c(cc21)OCCO3 (stereo not drawn)	-36.0%[59 µM]	-4.7	-31.7%	-2.8	-30.2%	-4.6%
CCN(CC)CCC(=O)Nc1cccc2c1C(=O)c1ccccc1C2=O	39.8µM*	-27.0	?	-28.4	?	-23.0%
CC(C)c1ccc(NC(=O)C(Cc2ccccc2)NS(=O)(=O)c2ccc3c(c2)oc(=O)n3C)cc1 (stereo not drawn)	-3.0%[59 µM]	/	-5.2%[57.1 µM]	/	0.7%	34.5%
O=[N+]([O-])c1ccc(N2CCN(C(=S)c3cccc([N+](=O)[O-])c3)CC2)cc1	2µM*	-0.7	56.2µM*	-4.1	?	11.2µM*
CC1=CC(c2ccccc2)n2ncnc2N1 (stereo not drawn)	/	2.3	/	3.2	-4.1%	41.7%
Cc1ccc(N2C(=O)[C@@H]3[C@H](C2=O)[C@H]2C=C(C(=O)c4ccccc4)C=CN2[C@@H]3C(=O)c2ccc(Cl)cc2)cc1	2.24µM*	-1.2	-8.0%	-6.9	-25.5%	36.5%
COc1ccc(Cl)cc1NC(=O)CSc1nnc2[nH]c(=O)cc(C)n12	0.8%[59 µM]	/	-13.0%	/	-8.1%	35.7%
Oc1ccc(/C=N/n2c(-c3ccco3)csc2=Nc2cccnc2)c(O)c1	?	-92.5*	?	-92.8*	-27.4%	-6.8%
CCOCc1nnc(NC(=O)c2cc(Cl)ccc2OC)s1	6.31µM*	4.1	10.8%	-1.2	-7.8%	25.6%
O=C(NC1CCCCC1)/C(=N\O)c1ccccn1	50.1µM*	6.1	-31.4%	4.4	?	-1.2%

Source: PubChem
